The values that follow come from PubChem BioAssay (NCI).

SMILES strings stand for the structures. Values joined by “and” are separate entries in the source; they are usually repeats but may differ in a detail not shown here. Equal entries are not always repeated. The panel holds about 83,000 compounds, 20% with a hit somewhere; the sample as a whole holds those more often.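 Note: values are percent growth. 100 is the growth of untreated cells, values between 100 and 0 indicate rising inhibition; between -100 and 0 indicates cell death.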 Active and inactive are the calls of the source. Rule for the calls: active = growth percent below 10; inactive = the rest.

Among the test systems are NCI-H23 lung; NCI-H226 lung; NCI-H322M lung; HOP-62 NSCLC; NCI-H460 lung; HOP-92 NSCLC; NCI-H522 lung; 786-0 renal; COLO 205 colon; DU-145 prostate; K-562 leukemia; MALME-3M melanoma; MDA-MB-231 breast; RXF 393 renal; SF-268 CNS; SF-295 CNS; SF-539 CNS; UACC-257 melanoma; M14 melanoma; A549/ATCC NSCLC.
Holding throughout (test): NCI-60 one-dose screen, 48 h (100 = growth as untreated, 0 = no growth, -100 = all killed)
What all share (conditions): 10 µM unless noted

On to `COc1ccc(CCNC(=S)NN)cc1OC`, for which the growth is 99.5% (inactive) in the test with NCI-H23 lung; 106% (inactive) in the test with NCI-H226 lung; 108% (inactive) in the test with NCI-H322M lung; 117% (inactive) in the test on HOP-62 NSCLC; 101% (inactive) with NCI-H460 lung; 94.8% (inactive) in the test with HOP-92 NSCLC. Besides, the growth is 102% (inactive) in the test with NCI-H522 lung; 109% (inactive) with 786-0 renal; 112% (inactive) with COLO 205 colon; 106% (inactive) in the test on DU-145 prostate; 101% (inactive) in the test with K-562 leukemia; 124% (inactive) in the test with MALME-3M melanoma. The growth in the test with MDA-MB-231 breast is 114% (inactive); in the test with RXF 393 renal it was 200% (inactive); in the test with SF-268 CNS it was 96% (inactive); in the test with SF-295 CNS, 103% (inactive); with SF-539 CNS it was 95% (inactive); with UACC-257 melanoma, 108% (inactive). Moreover, in the test with M14 melanoma, the growth is 104% (inactive).
For `COc1ccccc1OCC(O)CO` (stereo not given), the growth in the test with NCI-H23 lung is 106% (inactive) and 103% (inactive); in the test on NCI-H226 lung, 102% (inactive) and 94.6% (inactive); with NCI-H322M lung, 75.7% (inactive) and 115% (inactive); with HOP-62 NSCLC, 96.8% (inactive) and 121% (inactive); with NCI-H460 lung, 105% (inactive) and 113% (inactive); in the test on HOP-92 NSCLC, 90% (inactive). The growth is 98.6% (inactive) and 106% (inactive) in the test on NCI-H522 lung; 97.6% (inactive) and 102% (inactive) in the test on 786-0 renal; 116% (inactive) in the test on COLO 205 colon; 115% (inactive) and 123% (inactive) in the test with DU-145 prostate; 118% (inactive) and 87.4% (inactive) with K-562 leukemia; 110% (inactive) and 105% (inactive) with MALME-3M melanoma. For the same compound, the growth in the test with MDA-MB-231 breast was 114% (inactive) and 111% (inactive); in the test with RXF 393 renal, 110% (inactive) and 111% (inactive); in the test on SF-268 CNS it was 100% (inactive) and 114% (inactive); with SF-295 CNS, 3.64% (active) and 96.5% (inactive); with SF-539 CNS it was 92.3% (inactive) and 121% (inactive); in the test with UACC-257 melanoma it was 102% (inactive) and 105% (inactive). The growth in the test on M14 melanoma was 104% (inactive) and 106% (inactive).
Regarding `O=[N+]([O-])c1ccc(NC(c2ccccc2)c2ccc3cccnc3c2O)cc1` (stereo not given), the growth in the test with NCI-H23 lung is 32% (inactive); with NCI-H226 lung, 16.6% (inactive); with NCI-H322M lung, 29.8% (inactive); in the test with HOP-62 NSCLC, 26.5% (inactive); in the test on NCI-H460 lung it was -16% (active); in the test on HOP-92 NSCLC it was 62.5% (inactive). For the same compound, the growth is 17.9% (inactive) in the test with NCI-H522 lung; 18.3% (inactive) with 786-0 renal; 30.3% (inactive) in the test on COLO 205 colon; 22.5% (inactive) with DU-145 prostate; 13% (inactive) with K-562 leukemia; 17.2% (inactive) in the test on MALME-3M melanoma. Further, the growth in the test on MDA-MB-231 breast was 44.1% (inactive); with RXF 393 renal it was 43.9% (inactive); with SF-268 CNS, 12.9% (inactive); in the test on SF-295 CNS, 14.5% (inactive); with SF-539 CNS, 14% (inactive); in the test on UACC-257 melanoma it was -4.88% (active). Also, the growth with M14 melanoma was 8.95% (active).
In the case of `CCOC(=O)c1ccc(C(=N)N)cc1`, the growth with NCI-H23 lung is 99% (inactive); in the test with NCI-H226 lung, 106% (inactive); in the test with NCI-H322M lung, 117% (inactive); in the test on HOP-62 NSCLC, 108% (inactive); in the test with NCI-H460 lung, 103% (inactive); in the test on HOP-92 NSCLC, 80.2% (inactive). Moreover, the growth with NCI-H522 lung is 102% (inactive); with A549/ATCC NSCLC, 107% (inactive); in the test on 786-0 renal it was 106% (inactive); with COLO 205 colon, 114% (inactive); with DU-145 prostate, 106% (inactive); in the test with K-562 leukemia, 101% (inactive). The growth in the test on MALME-3M melanoma is 108% (inactive); in the test with MDA-MB-231 breast, 120% (inactive); in the test with RXF 393 renal, 95.4% (inactive); in the test on SF-268 CNS, 104% (inactive); in the test on SF-295 CNS, 101% (inactive); in the test with SF-539 CNS, 105% (inactive). Also, the values for the growth in the test on UACC-257 melanoma and in the test with M14 melanoma were 96.8% (inactive) and 108% (inactive), respectively.
With `COc1ccc(/C=N/NC(N)=S)cc1`, the growth in the test with NCI-H23 lung was 89.2% (inactive); in the test with NCI-H226 lung it was 105% (inactive); in the test with NCI-H322M lung it was 103% (inactive); in the test on HOP-62 NSCLC it was 93.4% (inactive); with NCI-H460 lung, 103% (inactive); with HOP-92 NSCLC, 68.4% (inactive). Also, the growth with NCI-H522 lung is 89.4% (inactive); in the test on 786-0 renal it was 98.3% (inactive); with COLO 205 colon, 106% (inactive); with DU-145 prostate it was 110% (inactive); in the test with K-562 leukemia, 106% (inactive); with MALME-3M melanoma, 94.4% (inactive). Besides, the growth with MDA-MB-231 breast is 101% (inactive); with RXF 393 renal it was 95.8% (inactive); with SF-268 CNS, 104% (inactive); in the test on SF-295 CNS, 106% (inactive); in the test with SF-539 CNS, 103% (inactive); in the test with UACC-257 melanoma, 102% (inactive). For the same compound, the growth with M14 melanoma is 96.3% (inactive).
On to `COc1ccc(CCO)cc1`, for which the growth in the test on NCI-H23 lung was 110% (inactive); with NCI-H226 lung, 92.8% (inactive); in the test on NCI-H322M lung, 99% (inactive); in the test on HOP-62 NSCLC it was 96.2% (inactive); in the test on NCI-H460 lung, 108% (inactive); in the test with HOP-92 NSCLC, 86.4% (inactive). Further, the growth in the test with NCI-H522 lung is 88.6% (inactive); with A549/ATCC NSCLC, 92.9% (inactive); in the test with 786-0 renal, 99.3% (inactive); with COLO 205 colon, 96.3% (inactive); in the test with DU-145 prostate, 110% (inactive); with K-562 leukemia, 82.9% (inactive). In addition, the growth with MALME-3M melanoma is 92.1% (inactive); in the test on MDA-MB-231 breast it was 102% (inactive); with RXF 393 renal, 105% (inactive); with SF-268 CNS, 105% (inactive); in the test on SF-295 CNS, 103% (inactive); in the test with SF-539 CNS it was 101% (inactive). Moreover, the growth in the test on UACC-257 melanoma was 96.4% (inactive); in the test with M14 melanoma, 103% (inactive).
In the case of `CCNCc1ccccc1`, the growth with NCI-H23 lung is 91.4% (inactive); in the test with NCI-H226 lung, 100% (inactive); in the test on NCI-H322M lung, 100% (inactive); in the test on HOP-62 NSCLC, 102% (inactive); in the test on NCI-H460 lung, 109% (inactive); in the test on HOP-92 NSCLC, 113% (inactive). The growth with NCI-H522 lung is 102% (inactive); in the test on 786-0 renal, 103% (inactive); with COLO 205 colon it was 107% (inactive); with DU-145 prostate, 104% (inactive); in the test on K-562 leukemia it was 96.3% (inactive); with MALME-3M melanoma it was 101% (inactive). Moreover, the growth in the test on MDA-MB-231 breast was 110% (inactive); with RXF 393 renal it was 118% (inactive); with SF-268 CNS it was 104% (inactive); in the test on SF-295 CNS, 105% (inactive); with SF-539 CNS it was 102% (inactive); in the test on UACC-257 melanoma, 102% (inactive). Also, the growth in the test on M14 melanoma is 109% (inactive).
